# Measurements taken from article PMC11995724, “Antibiotic target discovery by integrated phenotypic and activity-based profiling of electrophilic fragments” (Cell chemical biology, 2025).
# Screen size: about 3,200 compounds; about 110 (3.4%) showed an effect of 50% or more. The full list was thinned out, with strong results kept by preference.
# System: T1, V. cholerae SAD30
# T1 construct: SAD30
# Parameters: species or system S. aureus MSSA476 (TSB) or V. cholerae SAD30 (LB); 384-well bacterial growth screen at 25 uM, OD600 relative to DMSO control
# Conditions: relative growth, OD600, LB; 25 µM; inhibitor
row,Compound,% of control remaining [%]
1,"O=C1C=CC(=O)N1c1ccc(OC(F)F)cc1 [10-P11, 1-[4-(difluoromethoxy)phenyl]-2,5-dihydro-1H-pyrrole-2,5-dione]",36.7816
2,"CC(Cl)C(=O)Nc1cccc(Cl)c1 (stereo not drawn) [5-H22, 2-chloro-N-(3-chlorophenyl)propanamide]",106.42
3,"Cc1cc(CO[C@H]2CC[C@H](NC(=O)CCl)CC2)on1 [6-K19, 2-chloro-N-[(1r,4r)-4-[(3-methyl-1,2-oxazol-5-yl)methoxy]cyclohexyl]acetamide]",92.9756
4,"C=CC(=O)Nc1cc(Cl)cc(C)c1OC [1-E16, N-(5-chloro-2-methoxy-3-methylphenyl)prop-2-enamide]",87.145
5,"COc1cc([N+](=O)[O-])ccc1N1C(=O)C=CC1=O [10-H13, 1-(2-methoxy-4-nitrophenyl)-2,5-dihydro-1H-pyrrole-2,5-dione]",24.625
6,"Cn1cc(C=C(C#N)C(=O)Nc2ccccc2F)c(-c2ccncc2)n1 [9-L15, 2-cyano-N-(2-fluorophenyl)-3-[1-methyl-3-(pyridin-4-yl)-1H-pyrazol-4-yl]prop-2-enamide]",89.6669
7,"O=C1C=CC(=O)N1CCCCO [10-K07, 1-(4-hydroxybutyl)-2,5-dihydro-1H-pyrrole-2,5-dione]",17.4557
8,"C=CC(=O)Nc1cc(NC(=O)C2CCC2)ccc1F [2-E10, N-[4-fluoro-3-(prop-2-enamido)phenyl]cyclobutanecarboxamide]",92.0486
9,"N#CC(=Cc1cccc(Cl)c1Cl)C(=O)NCCc1ccccc1 [8-J06, 2-cyano-3-(2,3-dichlorophenyl)-N-(2-phenylethyl)prop-2-enamide]",78.9259
10,"COc1cccc(N2C(=O)C=CC2=O)c1 [10-K03, 1-(3-methoxyphenyl)-2,5-dihydro-1H-pyrrole-2,5-dione]",23.8457
11,"C[C@H](NC(=O)CCl)C(=O)N1CCCCC1 [7-L14, 2-chloro-N-[(2S)-1-oxo-1-(piperidin-1-yl)propan-2-yl]acetamide]",80.489
12,"C=CCNC(=O)C(C#N)=Cc1cccc2ccccc12 [9-L10, 2-cyano-3-(naphthalen-1-yl)-N-(prop-2-en-1-yl)prop-2-enamide]",88.3073
13,"COc1ccc(Cl)cc1N1C(=O)C=CC1=O [10-K10, 1-(5-chloro-2-methoxyphenyl)-2,5-dihydro-1H-pyrrole-2,5-dione]",24.1574
14,"C=CC(=O)NCCc1ccn(-c2ccc(F)cc2)n1 [2-P03, N-{2-[1-(4-fluorophenyl)-1H-pyrazol-3-yl]ethyl}prop-2-enamide]",113.818
15,"CC(NC(=O)CCl)C(=O)N1CCCCC1C (stereo not drawn) [5-M06, 2-chloro-N-[1-(2-methylpiperidin-1-yl)-1-oxopropan-2-yl]acetamide]",96.6691
16,"Cc1cc(C(=O)CCl)c(C)n1CCc1ccc(F)cc1 [10-G14, 2-chloro-1-{1-[2-(4-fluorophenyl)ethyl]-2,5-dimethyl-1H-pyrrol-3-yl}ethan-1-one]",97.7206
17,"N#CC(=Cc1ccccc1Cl)C(=O)Nc1cccc2ncccc12 [8-C15, 3-(2-chlorophenyl)-2-cyano-N-(quinolin-5-yl)prop-2-enamide]",75.9347

row,Compound,% of control remaining [%]
1,"CC(Cl)C(=O)Nc1c(Cl)cccc1Cl (stereo not drawn) [4-B16, 2-chloro-N-(2,6-dichlorophenyl)propanamide]",102.653
2,"COc1ccc(OC)c(C(C)NC(=O)CCl)c1 (stereo not drawn) [4-M19, 2-chloro-N-[1-(2,5-dimethoxyphenyl)ethyl]acetamide]",102.48
3,"O=C(CCl)c1c[nH]c2ccc(F)cc12 [10-O11, 2-chloro-1-(5-fluoro-1H-indol-3-yl)ethan-1-one]",23.3781
4,"Cc1ccc(Sc2ccc(NC(=O)CCl)cc2)cc1C [4-G03, 2-chloro-N-{4-[(3,4-dimethylphenyl)sulfanyl]phenyl}acetamide]",107.311
5,"CCn1cc(N2C(=O)C=CC2=O)cn1 [10-I21, 1-(1-ethyl-1H-pyrazol-4-yl)-2,5-dihydro-1H-pyrrole-2,5-dione]",56.731
6,"CC(NC(=O)CCl)C(=O)N1CCS(=O)(=O)CC1 (stereo not drawn) [5-K14, 2-chloro-N-[1-(1,1-dioxo-1lambda6-thiomorpholin-4-yl)-1-oxopropan-2-yl]acetamide]",88.7675
7,"COCC(C)n1c(C)cc(C=C(C#N)C(=O)NS(C)(=O)=O)c1C (stereo not drawn) [8-B04, 2-cyano-N-methanesulfonyl-3-[1-(1-methoxypropan-2-yl)-2,5-dimethyl-1H-pyrrol-3-yl]prop-2-enamide]",81.6451
8,"Cc1cc(C(=O)CCl)c(C)n1-c1ccccc1 [10-L20, 2-chloro-1-(2,5-dimethyl-1-phenyl-1H-pyrrol-3-yl)ethan-1-one]",100.682
9,"CC(Cl)C(=O)NCc1csc2ccccc12 (stereo not drawn) [7-C11, N-[(1-benzothiophen-3-yl)methyl]-2-chloropropanamide]",69.5192
10,"C=CC(=O)Nc1ccnn1Cc1cccc(Cl)c1 [1-N14, N-{1-[(3-chlorophenyl)methyl]-1H-pyrazol-5-yl}prop-2-enamide]",86.3592
11,"O=C(CCl)c1cscn1 [10-L08, 2-chloro-1-(1,3-thiazol-4-yl)ethan-1-one]",0
12,"N#Cc1ccccc1N1C(=O)C=CC1=O [10-B13, 2-(2,5-dioxo-2,5-dihydro-1H-pyrrol-1-yl)benzonitrile]",22.7547
13,"Cc1cc(C(=O)CCl)c(C)n1Cc1ccc(F)cc1 [10-N17, 2-chloro-1-{1-[(4-fluorophenyl)methyl]-2,5-dimethyl-1H-pyrrol-3-yl}ethan-1-one]",95.5387
14,"COc1ccccc1CN1C(=O)C=CC1=O [10-P21, 1-[(2-methoxyphenyl)methyl]-2,5-dihydro-1H-pyrrole-2,5-dione]",42.8599
15,"CC(Cl)C(=O)Nc1ccc(Cc2nnc3ncccn23)cc1 (stereo not drawn) [7-O22, 2-chloro-N-[4-({[1,2,4]triazolo[4,3-a]pyrimidin-3-yl}methyl)phenyl]propanamide]",91.0623
16,"CC(Cl)C(=O)N1CCN(C(=O)C(F)(F)F)C2(CCCCC2)C1 (stereo not drawn) [7-K06, 2-chloro-1-[1-(2,2,2-trifluoroacetyl)-1,4-diazaspiro[5.5]undecan-4-yl]propan-1-one]",75.3345
